# Screens as filed in PubChem BioAssay.
# Pf growth 96h = Primary qHTS for delayed death inhibitors of the malarial parasite plastid, 96 hour incubation; hit rate 6.9% among 320,000; Potency, µM (titrated, usually from 28.7 µM), most hits filed as inhibitors; P. falciparum luciferase reporter growth, 96 h; AID 504834, 2011
#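 Cell-based qHTS: luciferase-tagged P. falciparum in erythrocytes (2% hematocrit, 0.05% parasitemia final) incubated with compounds for 96 hours, 37 C, 5% CO2; luciferase detection reagent then added and luminescence measured.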
# Pf growth 48h = Primary qHTS for delayed death inhibitors of the malarial parasite plastid, 48 hour incubation. hit rate 5.9% among 310,000. P. falciparum luciferase growth in erythrocytes, 48 h. Potency, µM (doses to about 28.7 µM), hits mostly inhibitors. AID 504832, 2011
#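 Firefly luciferase activity from engineered P. falciparum reports growth; inhibitors lower the luminescent signal. Cultures contained 2% hematocrit erythrocytes at 0.1% final parasitemia.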
# Cycloheximide cs = Cycloheximide Counterscreen for Small Molecule Inhibitors of Shiga Toxin | hit rate 12% among 300,000 | cell reporter, cycloheximide protein synthesis inhibition counterscreen | AID 2314, 2010 | max response, %; in the data active means max response mostly above about 13%, no sharp cut-off; inactive means mostly below about 14%; further: read at 38.3 µM for the half of the compounds with a filed dose
# HCV inh = qHTS Assay for Inhibitors of Hepatitis C Virus (HCV) | AID 651820, 2012 | Potency, µM (series often up to 41.8 µM), most hits filed as inhibitors | Huh7.5.1 HCVcc-Cre infection, luciferase reporter, 44 h | hit rate 3.4% among 340,000
#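 Cells seeded at 1,000/well and cultured 4 h, then compounds added followed by HCVcc-Cre virus (~0.5 moi). After 44 h further culture, luciferase substrate was added, plates held 15 min at room temperature, and luminescence read for 15 sec.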
# Shiga inhibitor = A qHTS for Small Molecule Inhibitors of Shiga Toxin | Vero cells, Shiga toxin protein synthesis inhibition reporter | inhibition, % at 38.7 µM | hit rate 9.2% among 290,000 | AID 2315, 2010; in the data active means inhibition mostly above about 28%, no sharp cut-off; inactive means mostly below about 43%
# HCMV antiviral = qHTS Assay for inhibitors of the human cytomegalovirus (HCMV); hit rate 4.5% among 410,000; HFF cells, HCMV-luciferase reporter, 72 h; stronger effect = lower value; activity change, negative = inhibition, % at 57.5 µM; in the data active means activity change below about -60%; inconclusive means no clear call, values can overlap the other calls; inactive means above about -39%
#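 Steps: HFFs plated, 16 h 37C; compounds added; HCMV-luciferase added to MOI 1 PFU/cell; 72 h 37C; OneGlo reagent, 5 min room temperature; luminescence read, normalized to controls.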
# Numbers stand for hits; n = inactive; u = inconclusive; x = no result shown; + = active, no number. In the library only some 21% were active in any assay of this set; here they are far more common. Unless noted, the call rests on the fitted dose curve; in most records, active means well fitted inhibition curve with a large enough effect; inconclusive means small, poorly fitted or top-dose-only effect, or another doubt; inactive means no such curve, though single readings can be large or run the other way.
SMILES,Pf growth 96h,Pf growth 48h,Cycloheximide cs,HCV inh,Shiga inhibitor,HCMV antiviral
COc1ccc(N(Cc2cc3ccccc3[nH]c2=O)S(=O)(=O)c2ccc(C)cc2)cc1,n,n,27,n,39,u
CN(C)C(=O)Nc1cnc2ccccc2c1,n,n,n,n,n,n
Cc1cc(C)nc(SCc2ccc(C(=O)N/N=C/c3ccncc3)cc2)n1,u,n,n,n,n,n
CC1CCCN(C(=O)C2CCN(CCCc3ccccc3)CC2)C1 (stereo not given),u,n,n,n,n,n
Cc1ccc2c(c1)S/C(=C/c1ccc[n+](C)c1)N2CCO,n,u,n,u,n,-77
C=CCn1c(SCC(=O)c2ccc(O)c(O)c2)nnc1-c1cccc(C)c1,n,n,x,u,x,n
CCCN1Cc2cccc(C(=O)Nc3ccc4c(c3)OCCO4)c2C1=O,n,x,19,n,n,n
CCn1cc(C(=O)NCCc2ccc(OC)c(OC)c2)c(=O)c2cc(S(=O)(=O)N3CCOCC3)ccc21,u,10.4µM,n,n,n,n
CCOC(=O)c1c(C)nc2sc3c(=O)n(-c4ccc(C(C)=O)cc4)nnc3c2c1-c1ccc(Cl)cc1,n,n,n,u,n,n
Cc1[nH]n(-c2nc(-c3ccccc3F)cc(=O)[nH]2)c(=O)c1CCO,n,n,n,n,n,n
O=C(/C=C/c1ccccc1)NCCSCc1ccccc1,n,u,n,n,44,n
C/C(=N\NC(=O)OC(C)(C)C)c1ccccc1Br,n,n,59,n,63,n
O=C(NCc1ccncc1)c1ccc(-c2ccc(F)c(F)c2)c2ccoc12,x,x,x,x,x,-72.7
CC1(C(=O)NCC(F)(F)F)CCN1C(=O)C1(c2ccccc2)CC1 (stereo not given),x,x,x,x,x,n
COc1ccc2cc(CNc3ccc(C)cc3)c(=O)n(CC(=O)Nc3cccc(C(F)(F)F)c3)c2c1,x,x,x,x,x,n
CO[C@@H]1CN(C)C(=O)c2ccc(NC(=O)C3CCCC3)cc2OC[C@@H](C)N(Cc2ccc(F)cc2)C[C@H]1C,x,x,x,x,x,-63
COc1ccccc1N(C(=O)c1csnn1)C(C(=O)NC1CCCC1)c1ccccc1 (stereo not given),n,n,n,n,n,n
Cc1ccc(C2CC(=O)Oc3c(C(C)C)ccc(C)c32)cc1 (stereo not given),x,x,n,x,n,x
Cc1ccc2c(c1)C=CC(C)N2C(=O)c1ccccc1 (stereo not given),u,u,n,n,n,n
Cc1cc(O)c(C(C)C)cc1NC1=NS(=O)(=O)c2ccccc21,n,n,n,n,n,-72
CCOCCCn1c(N)c(C(=O)Nc2sc3c(c2C(=O)OC)CCCC3)c2nc3ccccc3nc21,u,15µM,n,n,n,n
O=C(N=Nc1c(O)[nH]c2ccccc12)c1cccs1,n,n,39.0,n,107.1,n
CCCNC(=O)C(Cc1ccc(F)cc1)NC(=O)c1ccc(C#N)cc1 (stereo not given),n,u,x,n,x,n
Nc1nonc1C(=O)NCCNC(=O)c1ccc(Cl)c(Cl)c1,n,n,n,n,n,n
CC(=O)C1=C(C)NC(SCc2cccc([N+](=O)[O-])c2)=C(C#N)C1c1ccco1 (stereo not given),n,n,n,n,n,n
SMILES,Pf growth 96h,Pf growth 48h,Cycloheximide cs,HCV inh,Shiga inhibitor,HCMV antiviral
CCN(C(=O)c1cc2ccccc2oc1=O)c1ccccc1,x,x,24,n,n,n
CCn1cc(S(=O)(=O)Nc2ncccn2)cn1,n,n,n,n,n,n
O=C(CSc1nnnn1-c1ccccc1)NC(=O)Nc1ccc2c(c1)OCCO2,n,n,56,n,76,n
CC(C)CCn1c(N)c(C(=O)OCC2CCCO2)c2nc3ccccc3nc21 (stereo not given),u,u,n,13µM,n,n
COc1cc(C2=NOC(C(=O)NCc3ccc(F)cc3)C2)cc(OC)c1OC (stereo not given),x,u,n,u,n,-84
CCc1ccc(OCC(=O)N/N=C\c2ccco2)c([N+](=O)[O-])c1,n,n,16,n,+,n
Cc1ccccc1OCCNC(=O)/C=C/c1ccc([N+](=O)[O-])cc1,n,n,n,u,n,n
COc1ccc(CN2CCN(C(=O)c3ccc(S(=O)(=O)NCc4ccco4)cc3)CC2)cc1,n,u,x,u,x,-83
O=C(Nc1cccc(F)c1)c1ccc(Cn2cc([N+](=O)[O-])cn2)o1,u,n,n,u,n,u
O=[N+]([O-])c1ccccc1Oc1ccc(C(F)(F)F)cn1,n,n,n,n,n,n
CCC1(C)N([O-])C(C)=C(c2ccccc2)[N+]1=O (stereo not given),0.093µM,x,n,n,n,n
